KCNQ2 block: inhibitors of rat KCNQ2 potassium channel; B-score at 10 µM; CHO-K1 KCNQ2, FluxOR thallium flux, 20 min; active compounds read low; AID 2156; actives 1.1% (n = 310,000); O88943;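 active = fluorescence ratio B-score at most minus 3 library SDs, with starting brightness B-score within 2 library SDs, cut at about -5.5 in these data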
Target sequence (O88943 whole entry, looked up): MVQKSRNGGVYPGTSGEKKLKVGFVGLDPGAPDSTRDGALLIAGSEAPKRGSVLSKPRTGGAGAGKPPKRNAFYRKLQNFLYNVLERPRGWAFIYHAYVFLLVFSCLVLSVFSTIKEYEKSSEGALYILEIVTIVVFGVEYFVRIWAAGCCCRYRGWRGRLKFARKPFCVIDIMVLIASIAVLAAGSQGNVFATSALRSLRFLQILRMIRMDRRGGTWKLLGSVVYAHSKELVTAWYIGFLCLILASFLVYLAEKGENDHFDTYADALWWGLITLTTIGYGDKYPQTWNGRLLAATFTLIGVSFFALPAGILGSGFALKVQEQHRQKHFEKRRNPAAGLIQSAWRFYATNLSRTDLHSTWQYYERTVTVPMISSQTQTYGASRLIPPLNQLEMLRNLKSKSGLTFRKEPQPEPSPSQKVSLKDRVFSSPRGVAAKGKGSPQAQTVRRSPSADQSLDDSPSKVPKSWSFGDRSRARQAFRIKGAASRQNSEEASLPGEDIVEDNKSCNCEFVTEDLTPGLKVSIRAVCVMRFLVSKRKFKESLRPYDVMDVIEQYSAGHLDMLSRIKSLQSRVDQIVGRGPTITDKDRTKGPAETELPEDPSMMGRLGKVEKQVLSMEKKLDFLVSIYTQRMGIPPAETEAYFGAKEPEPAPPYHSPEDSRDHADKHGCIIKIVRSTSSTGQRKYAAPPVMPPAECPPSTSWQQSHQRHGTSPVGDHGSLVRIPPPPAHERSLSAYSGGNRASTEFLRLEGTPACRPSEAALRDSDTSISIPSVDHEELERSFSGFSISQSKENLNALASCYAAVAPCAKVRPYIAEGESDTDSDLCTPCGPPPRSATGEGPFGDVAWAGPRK
KCNQ2 pot: KCNQ2 (rat) channel potentiation; O88943; CHO-K1 KCNQ2, FluxOR thallium flux fluorescence; active compounds read high; B-score at 10 µM; actives 0.54% (n = 310,000); AID 2239;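 active = fluorescence ratio B-score at least 3 SD of library B-scores, with initial fluorescence B-score within 3 of them, cut at about 5.3 in these data; same plate scores as AID 2156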;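 note: B-score of peak minus minimum over baseline fluorescence ratio after K+ and Tl+ stimulus; positive B-score means potentiation of KCNQ2 with more thallium influx and brighter signal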
Starred values were filed as active, the others as inactive; i = inactive; x = no result given. In the library only some 1.6% were active in any assay of this set; here they are far more common.

SMILES	KCNQ2 block	KCNQ2 pot
COCCN(C(=O)c1snc(C(N)=O)c1N)C(C(=O)NC1CCCCC1)c1ccc(OC)c(OC)c1 (configuration not stated)	i	1.97
COc1ccc(NC(=S)N2CCC(C(O)(c3ccccc3)c3ccccc3)CC2)cc1	i	6.65*
CN(c1ccccc1)S(=O)(=O)c1cccc(NC(=O)CSc2nncn2C)c1	i	0.07
CCCCCCCC(=O)NNC(=O)Cc1ccccc1	i	0.67
NC(=O)CSc1nccn1Cc1ccccc1	i	0.31
O=C(COC(=O)C1(c2ccccc2F)CCCC1)NCc1ccc2c(c1)OCO2	-7.08*	-7.08
O=C(Nc1ccccc1)Nc1nc(-c2ccc(F)cc2)cs1	i	x
O=C(NC1CCN(C(=S)Nc2ccccc2Cl)CC1)C1CCCCC1	i	0.07
CC(C)c1nc2sc3c(c2c(=O)[nH]1)CC(C)(C)OC3	i	1.52
CCOC(=O)Cn1c2ccc(OC)cc2c2nc3ccccc3nc21	i	x
COC(=O)c1ccc(C(=O)OC)c(NC(=O)COC(=O)C2CCC(C(C)(C)C)CC2)c1 (configuration not stated)	-5.9*	-5.9
O=C(COC(=O)c1ccccc1[N+](=O)[O-])NCCCc1ccccc1	i	0.11
Nn1c(SCC(=O)NC(=O)Nc2ccc3c(c2)OCCO3)nnc1C1CC1	i	x
O=C(NCc1ccc(OC(F)(F)F)cc1)C1CC2Cn3c(nc4ccccc43)C2N1c1ccccc1 (configuration not stated)	i	x
FC(F)(F)c1cccc(CN2CCC(c3cc(-c4cccs4)n[nH]3)CC2)c1	i	x
CCOC(=O)N1CCN(C(=O)Cn2ccc3c(OC)cccc3c2=O)CC1	i	0.23
O=C(/C=C/c1ccco1)NC(=S)Nc1cc(C(F)(F)F)ccc1N1CCOCC1	-7.27*	-7.27
COCCn1c(SCC(=O)N2CCCc3ccccc32)nc2ccccc2c1=O	-6.72*	-6.72
COc1cc(OC)cc(C(=O)NCCCCc2ccccc2)c1	-8.22*	-8.22
CCCCSCCCNC(=O)Nc1ccc(C)c(C)c1	i	8.69*
CC(C)(C)C(=O)Cn1c(=N)n(Cc2ccccc2)c2ccccc21	-6.24*	-6.24
COC(=O)Cn1c2ccc(OC)cc2c2nc3ccccc3nc21	-5.71*	-5.71
O=[N+]([O-])c1cccc(-n2cccc2/C=N/Nc2nc(N3CCCCC3)nc(N3CCCCC3)n2)c1	i	x
COc1ccc(CNC(=O)c2csnn2)cc1	i	x
Oc1ccc(/C=N/Nc2nc(N3CCCC3)nc(N3CCCC3)n2)cc1O	i	x
SMILES	KCNQ2 block	KCNQ2 pot
O=C(O)c1cccnc1C(=O)c1ccccc1	i	0.59
CCn1nc(C)c(NC(=O)CC23CC4CC(CC(C4)C2)C3)c1C	i	21.2*
CC(=O)c1c(C)[nH]c(C(=O)Nc2nc(-c3ccc(-c4ccccc4)cc3)cs2)c1C	-7.64*	-7.64
CC(C(=O)Nc1ncc([N+](=O)[O-])s1)N1C(=O)c2ccccc2S1(=O)=O (configuration not stated)	i	0.4
CCCCCCCC(=O)N/N=C/c1ccc([N+](=O)[O-])o1	i	8.17*
O=[N+]([O-])c1ccc(CP(=O)(c2ccccc2)c2ccccc2)cc1	i	x
O=C(NC(=S)Nc1nc(-c2cccc3ccccc23)cs1)c1cc2ccccc2o1	i	8.25*
CCN(C(=O)/C=C/c1ccccc1)C1CCCCC1	-5.8*	-5.8
OC(COC(c1ccc(Cl)cc1)c1ccc(Cl)cc1)CN1CCc2ccccc2C1 (configuration not stated)	i	x
C=CCN(C/C(=N\O)c1sc(C(=O)OCC)nc1C)c1cccc(Br)c1	i	x
O=C(NC(=S)Nc1nc2ccccc2s1)c1cccs1	i	6.76*
CCOC(=O)C1CCN(c2c(C(=O)c3ccccc3)cnc3ccc(Cl)cc23)CC1	-5.58*	-5.58
Cc1ccc(/C=N/n2c(COc3ccccc3)n[nH]c2=S)cc1	i	x
CCOC(=O)CNC(=S)N(Cc1ccco1)Cc1ccccc1Cl	-6.49*	-6.49
O=C(COc1ccc(Br)cc1)N1CCC(c2ccccc2)C1 (configuration not stated)	-5.58*	-5.58
CCN(CCNC(=O)c1ccc(C#N)cc1)c1cccc(C)c1	i	x
CC(Sc1nnc(-c2ccco2)n1C)C(=O)N1C(C)CCCC1C (configuration not stated)	i	x
COc1ccc(CCNC(=O)CCS(=O)(=O)c2ccc3nc(C)sc3c2)cc1OC	i	x
C/C(=N\NC(=O)COc1cc(C)cc(C)c1)c1cccc(NC(=O)C2CCC2)c1	i	x
Cc1ccc(C(=O)NC(C)c2ccc3c(c2)OCO3)s1 (configuration not stated)	i	3.1
COc1ccc(OCCCC(=O)NNC(=O)c2ccncc2)cc1	i	1.52
O=C(CSc1nnc(-c2cc3ccccc3cc2O)n1Cc1ccco1)c1ccc(F)cc1	-5.93*	-5.93
Cc1cccc(C(CC(=O)NCc2ccco2)c2ccccc2)c1O (configuration not stated)	i	0.02
COc1ccc(O[C@H]2C=C[C@@H](c3ccccc3)O[C@@H]2COC(=O)CC/C(C)=N/OC[C@@H](O)COCc2ccco2)cc1	i	x
CC(=O)Nc1ccc(NC(=O)C2CCCCN2S(=O)(=O)c2ccc(C(C)(C)C)cc2)cc1 (configuration not stated)	i	2.4
SMILES	KCNQ2 block	KCNQ2 pot
CN(C)c1nnnn1Cc1ccccc1	i	x
C(=C1/CCCC2=C1Nc1ncnn1C2c1ccccc1)/c1ccccc1 (configuration not stated)	-6.52*	-6.52
O=C(O)c1ccccc1NC(=O)C(c1ccccc1)c1ccccc1	i	1.45
Cc1cc(C)c(-c2cc(NC(=O)CSc3n[nH]c(N)n3)n(-c3ccccc3)n2)cc1C	-6.86*	-6.86
CC(Oc1cccc(Cl)c1)C(=O)Nc1cc(S(=O)(=O)N2CCCCC2)ccc1N1CCOCC1 (configuration not stated)	-7.62*	-7.62
COc1cc(/C=N/NC(=O)Cc2ccc(Br)cc2)cc(OC)c1O	i	2.12
C=CCn1c(SCc2ccc3c(c2)OCO3)nc2scc(-c3ccco3)c2c1=O	-6.12*	-6.12
Cc1ccc(C(=O)Nc2cccc(N3C(=O)C4CCC(C)CC4C3=O)c2)cc1 (configuration not stated)	i	0.01
O=C(O)c1cc(NC(=O)c2ccc(Cl)c([N+](=O)[O-])c2)cc(C(=O)O)c1	i	0.26
CC(C)(C)C(=O)Cn1c(=N)n(Cc2ccccc2Cl)c2ccccc21	i	x
Cc1cc(NC(=O)Nc2cccc(C)c2C)no1	i	x
CC1CCCCN1C(=O)CSc1nc(-c2ccccc2)cc(=O)[nH]1 (configuration not stated)	i	0.32
O=C(Nc1ccc2c(c1)CN(Cc1ccccc1O)CC2)C1CCCO1 (configuration not stated)	i	2.33
Cc1ccccc1NC1=NC(=S)N(c2ccccc2)C12CCCCC2	i	5.55*
CC1CN(CCOc2ccccc2C(C)C)CC(C)O1 (configuration not stated)	i	x
COc1ccc(-c2nc(NC(=O)c3[nH]c(C)c(C(C)=O)c3C)sc2C)cc1	-6.47*	-6.47
CN(c1ccccc1)S(=O)(=O)c1cccc(Cl)c1Cl	-5.61*	-5.61

Compound activity as filed in PubChem.
